Screens as filed in PubChem.
Htt clearance = mutant huntingtin protein clearance; HeLa Exon1htt(103Q)mCFP, aggregate imaging; zero = plate's median compound well; inhibition, % at 1.5 µM; 47,000 compounds, 0.42% hits; AID 853;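 active = inhibition of aggregate fluorescence above about 70%, also judged a hit by eye on the cell image, limit read from the data, passing the limit was not always enough; inconclusive = no rule stated for this call; inactive = not judged a hit on image review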;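 note: cells exposed to compound for three days before fixation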
M1 ag = agonists of M1 muscarinic receptor. CHO-M1 cells, Fluo-4 calcium fluorescence, agonist mode; stronger effect = higher value. 64,000 compounds, 3% hits. B-score at 10 µM;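 active = fluorescence rise, raw or as B-score row- and column-corrected plate score, outside the 99.7% band of its plate's samples, either direction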
M1 antagonist = blocks the rat M1 muscarinic receptor response to acetylcholine; P08482; CHO-M1 cells, Fluo-4 calcium, ACh EC80 antagonist mode; stronger effect = lower value; B-score at 10 µM; 64,000 compounds, 3.4% hits; AID 628;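 active = calcium fluorescence response, raw or row-and-column corrected B-score, differing from the plate sample mean either way at a set confidence level, mostly lower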
D1 mod = allosteric modulators of human D1 dopamine receptor | HEK293 D1, CRE-luciferase, dopamine EC30 potentiation; actives deviate in either direction | AID 641 | 58,000 compounds, 5.9% hits | B-score at 10 µM | P21728;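 active = luminescence count or its row- and column-corrected plate score outside the 99.7% band of the plate's sample wells, on either side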
M1 ag confirm = rat M1 muscarinic agonism, confirmation. shares compounds with M1 ag. CHO-M1 cells, Fluo-4 calcium fluorescence, agonist mode; actives lie on both sides. fluorescence change (max-min) at 10 µM. 1,700 compounds, 19% hits. AID 1488;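 active = fluorescence change differs from the solvent-only DMSO control mean at a set confidence level in both duplicate runs; inconclusive = differs from solvent-only control mean in just one of two runs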;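 note: an EC20 dose of acetylcholine follows compound addition during the same imaging run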
M4 agonist ctr = counter-screen for M1 agonists: activity at rat M4 receptor | CHO M4/Gqi5 cells, Fluo-4 calcium fluorescence, agonist mode; actives lie on both sides | fluorescence change (max-min) at 10 µM | 1,700 compounds, 9% hits | shares compounds with M1 ag;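 active = fluorescence change differing from the plate's solvent-only control wells at 99.7% confidence in both duplicates, whether higher or lower; inconclusive = differs from solvent controls in only one of two duplicates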
Target sequence (P08485 whole entry, looked up): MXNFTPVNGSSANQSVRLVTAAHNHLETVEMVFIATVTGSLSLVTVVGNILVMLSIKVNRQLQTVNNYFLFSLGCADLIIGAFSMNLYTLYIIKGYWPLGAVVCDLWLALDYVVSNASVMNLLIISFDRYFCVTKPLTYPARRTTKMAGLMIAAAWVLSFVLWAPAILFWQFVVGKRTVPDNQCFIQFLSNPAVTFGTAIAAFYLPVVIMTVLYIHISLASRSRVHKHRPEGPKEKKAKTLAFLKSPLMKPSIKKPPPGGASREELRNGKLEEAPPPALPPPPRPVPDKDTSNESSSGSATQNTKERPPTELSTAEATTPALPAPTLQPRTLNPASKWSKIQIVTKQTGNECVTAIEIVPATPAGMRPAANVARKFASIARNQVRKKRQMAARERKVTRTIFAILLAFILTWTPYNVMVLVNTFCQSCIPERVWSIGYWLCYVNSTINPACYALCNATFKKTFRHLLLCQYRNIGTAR
Hits are given with their value; 0 = inactive; ? = inconclusive; - = not tested or not shown. The list is not random: actives were taken first. Their share in the collection is about 9.1%.

SMILES	Htt clearance	M1 ag	M1 antagonist	D1 mod	others
CCCc1[nH]nc2c1C1(C(=O)N(CC(N)=O)c3ccccc31)C(C(=O)OC)=C(N)O2 (stereo not drawn)	0	0	2.3	0
O=C(C1CCN(S(=O)(=O)c2ccccc2)CC1)N1CCC2(CC1)OCCO2	0	-	-	-
CCN(c1ccc(C(O)(C(=O)OC)C(F)(F)F)cc1)S(=O)(=O)c1ccc(C)cc1 (stereo not drawn)	0	-	-	-
CCC(=NCc1ccc(F)cc1)c1c(O)n(C)c(=O)n(C)c1=O	-	0	0	0
O=S1(=O)CC2(N3CCOCC3)CCCCCCC21 (stereo not drawn)	0	2.9	0	0	M1 ag confirm=0;M4 agonist ctr=0
CC(C)CC12CN3CCN(CC(C3)C1O)C2 (stereo not drawn)	-	0	1.4	0
CCN1CC=C(c2c[nH]c3ccccc23)CC1	0	0	0	0
Fc1ccc2c(c1)nnn2C1CCN(Cc2ccccc2)CC1	0	0	0	-4.4
Cc1ccc2c(c1)C1CN(C)CCC1N2C(=O)c1ccc(Br)o1 (stereo not drawn)	-	0	0	-3.1
CNCC(O)c1cccc(OC(=O)c2ccccc2C)c1 (stereo not drawn)	0	-3.3	0	0	M1 ag confirm=0;M4 agonist ctr=?
CCOC(=O)c1ccc(NC(=O)c2c(O)[nH]c(=O)[nH]c2=O)cc1	-	86	0	0
CC1=[N+]([O-])C2(N)CCc3nonc3C2(O)C1 (stereo not drawn)	-	-	-	0
Cc1c(C(=O)N2CCC3(CC2)OCCO3)sc2ncnc(N3CCN(c4ccccn4)CC3)c12	-	0	0	-6.7
c1ccc2c(CCNC3=NCCC3)c[nH]c2c1	0	0	0	-2.7
CN1C(=O)C(=Cc2ccccc2Oc2ccc(Cl)cc2)C(=O)N(C)C1=O	82	-	-	-
C=CCN(CC=C)Cc1c[nH]c2ccccc12	-	0	0	-5.6
CCOC(=O)[C@]1(C#N)[C@@H]2C=CC(C(C)=O)=CN2[C@@H](C(N)=O)[C@@H]1c1ccsc1	-	26	0	-
COC(=O)c1cc(C(O)(C(=O)OC)C(F)(F)F)c(/N=C/N(C)C)s1 (stereo not drawn)	-	0	0	0
Fc1ccc2c(c1)nnn2C1CCN(Cc2nnnn2CCc2ccccc2)CC1	-	0	0	0
Cc1ccc2c(c1)[C@@H]1CN(C)CC[C@@H]1N2C(=O)Nc1cccc(C(F)(F)F)c1	-	0	0	-4.8
CCCC(=O)OCC[N+](C)(C)C	-	40	-7.7	0	M1 ag confirm=378;M4 agonist ctr=0
Cc1cc(OCC(=O)Nc2c(C)n(C)n(-c3ccccc3)c2=O)c2c3c(c(=O)oc2c1)CCC3	-	0	0	0
Cc1nnc(SCc2nc3ccccc3c(=O)n2-c2ccccc2Cl)n1N	72	0	0	0
COc1ccccc1/C=C1/C(=N/O)C2CCN1CC2	-	0	0	0
CCOC(=O)C1SC2(C(F)F)CC1(O)c1c(c(OC)c3occc3c1OC)O2 (stereo not drawn)	-	0	0	0
SMILES	Htt clearance	M1 ag	M1 antagonist	D1 mod	others
Cc1ccc(C(=O)C2CN3CCC2CC3)cc1 (stereo not drawn)	0	12	0	0	M1 ag confirm=0;M4 agonist ctr=?
CC(C)C12CN3CC(C(C)C)(CN(C1)C3c1cccnc1)C2=O (stereo not drawn)	0	-	-	-
O=c1cccc2n1CC1CC2CN(S(=O)(=O)c2ccccc2)C1 (stereo not drawn)	0	-	-	-
O=c1cccc2n1CC1CC2CN(c2ncnc3c2cnn3-c2ccc(Cl)cc2)C1 (stereo not drawn)	-	-3.6	0	0
CCCCc1nc2ccccc2c(=O)n1-c1ccc(Cl)cc1[N+](=O)[O-]	0	-	-	-
CCCc1[nH]nc2c1C1(C(=O)N(Cc3ccccc3)c3ccccc31)C(C(=O)OC)=C(N)O2 (stereo not drawn)	0	-	-	-
CN(C)CC1CSCCC1(O)c1ccccc1 (stereo not drawn)	0	-	-	-
O/N=C/c1c[nH]c2ccccc12	0	0	0	0
CCn1nc(-c2ccccc2)nc2c(=O)n(C)c(=O)nc1-2	-	25	0	-8.7	M1 ag confirm=187;M4 agonist ctr=?
Cc1ccc2c(c1)CC1(CN2C)C(=O)NC(=O)N(CCC2=CCCCC2)C1=O (stereo not drawn)	-	0	0	0
C[C@H]1CCC[C@H](O)CCCCCc2cc(O)cc(O)c2C(=O)O1	0	0	2.4	0
Cc1ccc2c(c1)C1CN(C)CCC1N2S(=O)(=O)c1ccccc1 (stereo not drawn)	-	0	0	-
